The supplement of paper PMC10515830
Structures can show the parent of a compound that is named as a salt.

Key:
Conditions in all cases: 10 µM; exposure time 6 h
[1] = tested on: Danio rerio larvae (5 dpf); assay: difference in excitability vs DMSO (percentage points); higher = more excitable than DMSO
Outline: (§1)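 Wild-type 5 dpf zebrafish larvae in 96-well plates were given 100 µL egg water containing library compound at 10 µM final for 6 h. After 3 h of exposure, plates at 28.5 ℃ were photographed every 6 s during a 3-h programme of moving lines and 100 ms, 400Hz tones. Z-LaP Tracker (a DeepLabCut model) quantified each behaviour, averaged over 48 larvae per compound. Values are the compound mean minus the DMSO-vehicle control, in percentage points.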

[2] = tested on: Danio rerio larvae (5 dpf); assay: difference in startle response vs DMSO (percentage points); higher = stronger startle than DMSO
Outline: as §1

[3] = tested on: Danio rerio larvae (5 dpf); assay: difference in activity during first hour vs DMSO (percentage points); higher = more activity than DMSO
Outline: as §1

[4] = tested on: Danio rerio larvae (5 dpf); assay: difference in habituation to acoustic stimuli vs DMSO (percentage points); higher = more habituation than DMSO
Outline: as §1

[5] = tested on: Danio rerio larvae (5 dpf); assay: difference in combined optomotor response to red, green and blue moving lines vs DMSO (percentage points); higher = stronger optomotor response than DMSO
Outline: as §1

SMILES	difference in excitability [1]	difference in startle response [2]	difference in activity during first hour [3]	difference in habituation to acoustic stimuli [4]	difference [5]
CC(C)NCC(O)c1cc(O)cc(O)c1 (stereo not given) [Metaproterenol (hemisulfate)]	3.08	0.666	26.4	-8.48	1.44
O=C(c1ccccc1)c1ccc2n1CCC2C(=O)O (stereo not given) [Ketorolac (tromethamine salt)]	-0.0297	5.09	-3.37	7.86	-1.11
CC1(C)S[C@@H]2[C@H](NC(=O)[C@H](N)c3ccc(O)cc3)C(=O)N2[C@H]1C(=O)O [Amoxicillin (hydrate)]	2.37	8.42	13.1	5.1	8.79
COc1ccc(-c2ccc3cc(C(=O)O)ccc3c2)cc1C12CC3CC(CC(C3)C1)C2 [Adapalene]	-8.45	3.9	-0.172	-5	3.86
Cc1c(-c2ccc(O)cc2)n(Cc2ccc(OCCN3CCCCCC3)cc2)c2ccc(O)cc12 [Bazedoxifene (acetate)]	9.87	1.08	-9.97	-5.25	-3.93
COCCCOc1ccnc(C[S+]([O-])c2nc3ccccc3[nH]2)c1C (stereo not given) [Rabeprazole (sodium salt)]	2.22	-0.57	7.69	-4.65	15.4
CON(C)Cc1ccc(O)c2c1C[C@H]1C[C@H]3[C@H](N(C)C)C(=O)C(C(N)=O)=C(O)[C@@]3(O)C(=O)C1=C2O	-1.28	-2.07	7.53	4.95	0.0321
Cc1cc(Nc2ncc(Cl)c(Nc3ccccc3S(=O)(=O)C(C)C)n2)c(OC(C)C)cc1C1CCNCC1 [Ceritinib]	23.6	-3.09	-7.86	-6.25	-1.6
CCOC(=O)[C@H](CCc1ccccc1)N[C@@H](C)C(=O)N1[C@H](C(=O)O)C[C@H]2CCCC[C@@H]21 [Trandolapril]	-2.52	-0.34	2.67	-0.88	6.04
c1cnc2cc3c(cc2n1)[C@@H]1CNC[C@H]3C1 [Varenicline (tartrate)]	0.228	1.55	3.08	5.66	-2.67
CN1CC2c3ccccc3Oc3ccc(Cl)cc3C2C1 (racemic) [(±)-Asenapine]	15.8	-0.436	46.3	-12.3	-1.19
Clc1cccc(Cl)c1NC1=NCCN1 [Clonidine (hydrochloride)]	9.22	3.55	-11.7	0.121	6.82
CCc1ccc(CCOc2ccc(CC3SC(=O)NC3=O)cc2)nc1 (stereo not given) [Pioglitazone (hydrochloride)]	12.4	-4.66	-15.3	6.03	3.69
O=c1[nH]c(=O)n([C@H]2C[C@H](O)[C@@H](CO)O2)cc1I [Idoxuridine]	6.91	0.604	-3.04	5.55	2.86
Cc1c(O)c(=O)ccn1C [Deferiprone]	4.23	-1.15	8.16	-1.01	10.8
O=C(O)c1ccc(-n2nc(-c3ccccc3O)nc2-c2ccccc2O)cc1 [Deferasirox]	1.98	-2.31	17.7	2.04	5.07
CN(CCOc1ccc(CC2SC(=O)NC2=O)cc1)c1ccccn1 (stereo not given) [Rosiglitazone (maleate)]	10.7	-3.19	10.3	-2.4	-0.752
Oc1ncnc2[nH]ncc12 [Allopurinol]	0.512	-2.34	-0.131	0.54	1.46
Clc1ccc(CO/N=C(\Cn2ccnc2)c2ccc(Cl)cc2Cl)c(Cl)c1 [Oxiconazole (nitrate)]	5.37	-6.72	-22.9	-11	-17.3
CC(C)C[C@H](NC(=O)[C@H](Cc1ccccc1)NC(=O)c1cnccn1)B(O)O [Bortezomib]	2.69	2.81	3.67	-1.33	-0.842
CCN(CC)CCOC(=O)C1(C2CCCCC2)CCCCC1 [Dicyclomine (hydrochloride)]	9.55	-4.86	-8.86	-5.06	-3.96
NC(=O)c1ncn([C@@H]2O[C@H](CO)[C@@H](O)[C@H]2O)n1 [Ribavirin]	3.64	-0.473	21.8	-4.01	5.68
COc1cc([C@@H]2c3cc4c(cc3[C@@H](O[C@@H]3O[C@@H]5CO[C@@H](c6cccs6)O[C@H]5[C@H](O)[C@H]3O)[C@H]3COC(=O)[C@H]23)OCO4)cc(OC)c1O [Teniposide]	-5.17	-1.26	-12	3.62	-8.33
C[C@H](CS)C(=O)N1CCC[C@H]1C(=O)O [Captopril]	1.66	-4.09	-5.55	-3.07	1.64
